Reference: PubChem BioAssay (Tox21)
Inconclusive results are not listed. The source made the active and inactive calls. Calls come from the whole dose curve.

Assay: qHTS assay for small molecule agonists of the p53 signaling pathway (AID 651631); note: nearly all actives have a fitted effect of over 15% in size
Settings: HCT-116 p53RE-bla reporter, beta-lactamase FRET ratio, 16 h; series mostly up to 73.3 µM; activation: at the top concentration
Excerpt: U.S. Tox21 Program National Center for Advancing Translational Sciences [NCATS] NIH Chemical Genomics Center [NCGC] U.S. Environmental Protection Agency [EPA] National Institutes of Environmental Health Sciences [NIEHS] National Toxicology Program [NTP] U.S. Food and Drug Administration [FDA] Tox21 Assay Overview: p53, a tumor suppressor protein, is activated following cellular insult, including DNA damage and other cellular stresses. The activation of p53 regulates cell fate by inducing DNA repair, cell cycle arrest, apoptosis, or cellular senescence. The activation of p53, therefore, is a good indicator of DNA damage and other cellular stresses. The CellSensor p53RE-bla HCT-116 cell line (Invitrogen) contains a stably integrated beta-lactamase reporter gene under control of the p53 response elements. The activation of the reporter gene under culture conditions can be detected by fluorescence intensity. This cell line was used to screen the Tox21 compound library in a 1536-well plate format and to identify agonists that activate the p53 signaling pathway.
Tox21 Assay Protocol Summary: The p53RE-bla cells were dispensed at 4,000 cells/5 ul/well in 1536-well black wall/clear bottom plates using a Multidrop dispenser. After the assay plates were incubated at a 37 C/5% CO2 incubator for 5 hours, 23 nL of compounds dissolved in DMSO, positive controls or DMSO only was transferred to the assay plate by a pin tool. The plates were incubated at 37 C for 16 hours. After 1 uL of LiveBLAzerTM B/G FRET substrate was added using a Flying Reagent Dispenser, the plates were incubated at room temperature for 2 hours, and fluorescence intensity was measured by an Envision plate reader.
% is set by controls: 0 for no effect and ±100 for the full control effect.

Compound	activation	outcome
Cc1ccc(S(=O)(=O)O)c(C)c1	-0.801% (inactive)	
Cc1ccccc1N=O	-4.45% [at 95.1 µM] (inactive)	
CCCCCCCCOS(=O)(=O)O	-1.07% (inactive)	
Cc1nc2n(c(=O)c1CCN1CCC(c3noc4cc(F)ccc34)CC1)CCC[C@H]2O	-2.02% (inactive)	
COC(=O)C1CC(=O)C(C(=O)OC)CC1=O (stereo not given)	-2.34% [at 8.3 µM] (inactive)	
Brc1ccc(-c2ccccc2)cc1	4.3% (inactive)	
Cc1cccc(C)c1OCC(C)N (stereo not given)		inactive
CC(C)CC(C)CC(C)CC(C)COC(=O)c1ccccc1C(=O)OCC(C)CC(C)CC(C)CC(C)C (stereo not given)	5.53% (inactive)	
CCOc1cc([N+](=O)[O-])c(OCC)cc1N1CCOCC1	3.85% (inactive)	
CCCC/C=C\CCCCCCCCCC=O	-1.41% (inactive)	
CO[C@@H]1[C@@H](OC(N)=O)[C@@H](O)[C@H](Oc2ccc3c(O)c(NC(=O)c4ccc(O)c(CC=C(C)C)c4)c(=O)oc3c2C)OC1(C)C	-2.9% [at 34.7 µM] (inactive)	
NS(=O)(=O)c1ccc(NC(=O)CCC(=O)O)cc1	4.21% (inactive)	
CC(=O)CCCCn1c(=O)c2c(ncn2C)n(C)c1=O	1.6% [at 34.7 µM] (inactive)	
CCCN1C[C@H](CSC)C[C@@H]2c3cccc4[nH]cc(c34)C[C@H]21	3.22% (inactive)	
CCOc1cc(NC(C)=O)ccc1C(=O)OC	-2.36% (inactive)	
c1ccc2c(c1)ccc1c3ccccc3ccc21	-3.17% (inactive)	
CC(C)C[C@H](NC(=O)CNC(=O)[C@H](Cc1ccc(O)cc1)NC(=O)[C@H](CO)NC(=O)[C@H](Cc1c[nH]c2ccccc12)NC(=O)[C@H](Cc1cnc[nH]1)NC(=O)[C@@H]1CCC(=O)N1)C(=O)N[C@@H](CCCN=C(N)N)C(=O)N1CCC[C@H]1C(=O)NCC(N)=O (stereo in doubt)	-2.44% (inactive)	
On1nnc2ccccc21	-2.06% (inactive)	
O=C(/N=N/C(=O)OCc1ccccc1)OCc1ccccc1	-1.22% (inactive)	
C=C(C)C(=O)OCCNC(C)(C)C	3.84% (inactive)	

Compound	activation	outcome
CCOC(=O)/C=C/c1ccccc1	1.58% (inactive)	
COCCOCCOCCOCCO	-2.03% (inactive)	
CCc1ccc(C=O)cc1	-2.41% (inactive)	
C=C(C)C(=O)OCCN(CC)CC	-2.79% (inactive)	
O=C(O)C(=O)Cc1ccccc1	-1.86% (inactive)	
C[C@@H]1O[C@@H](O[C@@H]2[C@@H](O)[C@H](OCCc3ccc(O)c(O)c3)O[C@H](CO[C@@H]3O[C@H](CO)[C@@H](O)[C@H](O)[C@H]3O)[C@H]2OC(=O)/C=C/c2ccc(O)c(O)c2)[C@H](O)[C@H](O)[C@H]1O	-4.47% (inactive)	
CC(=O)NCc1c(I)c(NC(C)=O)c(I)c(C(=O)O)c1I	-3.06% (inactive)	
CC(S)C(=O)NCC(=O)O (stereo not given)	3.14% (inactive)	
O=P(O)(O)OP(=O)(O)O	-2.27% (inactive)	
O=C(NCCc1c[nH]c2ccccc12)c1cccnc1	-3.17% (inactive)	
CCC(C)NC(N)=O (stereo not given)	-2.31% (inactive)	
N#Cc1ccc(C(=O)O)cc1	-2.51% (inactive)	
CC(C)CCCC(C)(C)O	-1.55% (inactive)	
CCCCNC1CC(C)(C)NC(C)(C)C1	-1.33% (inactive)	
NCCN1CCOCC1	-1.69% (inactive)	
Cc1ccc2c(c1)OCC(=O)CO2	-1.12% (inactive)	
O=C(NCC(O)CO)c1c(I)c(C(=O)NCC(O)CO)c(I)c(N(CCO)C(=O)CO)c1I (stereo not given)	4.87% [at 34.7 µM] (inactive)	
O=C1c2ccccc2C(=O)C1c1ccccc1	2.3% [at 34.7 µM] (inactive)	
O=C(O)Cc1ccc(Cl)cc1Cl	-1.76% (inactive)	
C[C@@H](O)[C@H]1C(=O)N2C(C(=O)O)=C(SCCN=CN)C[C@H]12	-0.814% [at 34.7 µM] (inactive)	
